# Experimental data as given in PubChem BioAssay AID1259309 (ICCB-Longwood Screening Facility, Harvard Medical School, 2017).
# “And” between values parts separate entries of the source, which are not always exact repeats. Equal values may be shown once. Among all 330,000 compounds or so, about 1,800 (0.55%) were called active. The list comes from a sample in which actives are over-represented; it also holds similar structures and randomly drawn compounds. A number with no mark means an inactive call. Rule as the data show it: active = growth inhibition above about 68%; inactive = the rest.
# Assay: growth inhibition of ugtP-null S. aureus, primary screen, RN4220 ugtP deletion, OD600 (AID 1259309);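 also: plate controls were untreated wells for no effect and antibiotic for full effect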
# Conditions: 16 h, stronger effect = higher value
row,Structure (SMILES),growth inhibition
1,c1ccc2c(CNn3cnnc3)cccc2c1,4.79%
2,O=c1c2ccccc2nc(-c2ccco2)n1-c1ccc(Br)cn1,11.8%
3,CCCCCn1c(=O)c(C(=O)NCc2ccccn2)c(O)c2ccccc21,10.1%
4,Cc1cccc(NC(=O)CSC(N)=O)c1C,8.69%
5,Cc1ccc(N2C(=O)C3N=NN(CC(=O)N4N=C(c5cccc6ccccc56)CC4c4ccccc4)C3C2=O)cc1 (centres undefined),-14.5%
6,COc1ccc(NS(=O)(=O)c2ccc(NC(=S)NC(=O)CC(C)C)cc2)cc1,88% (active)
7,Cc1cc(C)c(C#N)c(SCC(=O)Nc2ccccc2)n1,-0.258%
8,CCOC(=O)N=C(NC(=O)Nc1ccc(C(=O)OCC)cc1)OC,0.614%
9,COC(=O)C1=C(c2ccc(S(C)(=O)=O)cc2)CC2CCC1N2C(=O)N1CCCC1 (centres undefined),2.31%
10,COc1ccc(C2=NN(c3nc4ccccc4s3)C(=O)C2)cc1,99% (active)
11,Cc1ccc(C(=O)/C=C/c2c(C)nn(-c3ccccc3)c2Cl)cc1,-4.9%
12,Cc1ccc(S(=O)(=O)N(Cc2cccc([N+](=O)[O-])c2)C(=O)N2CCN(C)CC2)cc1,2.43%
13,CCOC(=O)NN=Cc1ccc(C)o1,3.13%
14,COc1ccc(-c2nnc(NC(=O)CS(=O)(=O)c3ccc(Cl)cc3)o2)c(OC)c1,46.4%
15,C=CCOc1ccc(C(O)=C2C(=O)C(=O)N(CCCOC)C2c2ccc(O)c(OC)c2)cc1 (centres undefined),8.37%
16,Cc1ccc(O)c(-c2cc(C(=O)Nc3c(C)n(C)n(-c4ccccc4)c3=O)[nH]n2)c1,2.72%
17,Cn1cccc1CC(=O)NN=Cc1ccco1,-0.545%
18,CCn1c(/C=C/c2ccc([N+](=O)[O-])o2)nc2ccccc2c1=O,11.7%
19,COc1ccc(OC)c(C(C)NC(=S)Nc2ccc(S(=O)(=O)Nc3ncccn3)cc2)c1 (centres undefined),6.82%
20,O=C(O)C1=CC(c2ccc3c(c2)OCO3)CC(OCc2ccc(CO)cc2)O1 (centres undefined),-2.53% and -0.0237%
21,COc1cc(C(=O)NN=Cc2cn(Cc3cccc(F)c3)c3ccccc23)ccc1O,-6.8%
22,O=C(NN=Cc1ccsc1)c1cc(-c2cccs2)nc2ccccc12,-4.48%
23,COc1cccc(C=NNc2ncnc3c2ncn3Cc2ccccc2)c1O,2.15%
24,COCc1cc(C)nc(OCC(=O)NN=Cc2ccc(C)cc2)c1C#N,3.45%
25,CCC(C)(C)c1ccc(OCC(=O)N(C)C)c(C(C)(C)CC)c1,93.1% (active)
26,Cc1ccc(CON=CCc2snc(Sc3ncc(C(F)(F)F)cc3Cl)c2C#N)cc1,28%
27,C/[N+]([O-])=C\c1ccc([N+](=O)[O-])o1,96.9% (active)

row,Structure (SMILES),growth inhibition
1,Cc1cccc(NC(=S)Nc2ccc(Cl)c(Cl)c2)c1,98.9% (active)
2,Cc1cc(C)cc(C(=O)NC2C(=O)N3C(C(=O)O)=C(CSc4nnc(C)s4)CSC23)c1 (centres undefined),100% (active)
3,Oc1ccc(C=NNc2cccc3cccnc23)c(O)c1,3.39%
4,CCC(=O)CC(c1ccc([N+](=O)[O-])cc1)c1c(O)c2ccccc2oc1=O (centres undefined),12%
5,CCOc1cc(C=NNC(=O)c2nnn(-c3nonc3N)c2C)ccc1OCc1cccc(F)c1,-21.1%
6,CC(=NNC(=O)CNC(=O)C1COc2ccccc2O1)c1ccc([N+](=O)[O-])cc1 (centres undefined),0.446%
7,CCCCC(O)(CCCC)C(=O)NN=C(C)c1ccc(Cl)cc1,-3.08%
8,Cc1ccc(OCC(=O)NCCCNC(=O)c2ccco2)cc1C,-2.8%
9,CC(=NOC(=O)c1ccc(C)cc1)C(=O)c1ccc(Br)cc1,0.731%
10,O=C(Cc1ccccc1)NNC1CC(=O)N(c2ccc(Br)cc2)C1=O (centres undefined),-0.3%
11,C#CCNC(=O)C1=CC(c2csc3ccccc23)CC(OCCCCO)O1 (centres undefined),-11.2%
12,N#CC1=C(SCc2ccc(C#N)cc2)N=C(N)C(c2nc(-c3ccccc3)cs2)C12CCCCC2 (centres undefined),92.2% (active)
13,CCOc1cc(C=NNC(=O)c2cccc(S(=O)(=O)N3CCOCC3)c2)ccc1OCC(=O)N(C)C,7.71%
14,C#CCOCCOCCOCCNc1nc(N2CCN(C(=O)C(CCCCN)n3cc(C(N)CC(C)C)nn3)CC2)nc(N2CCN(C(=O)C(CCCCN)n3cc(C(N)CC(C)C)nn3)CC2)n1 (centres undefined),0.321%
15,CC(C)c1ccc2c(c1)c(SC(C)(C)C)c(CC(C)(C)C(=O)O)n2Cc1ccc(Cl)cc1,101% (active)
16,S=c1[nH]nc(-c2cccc(Cl)c2)n1N=Cc1ccc(-c2ccccc2Br)o1,27.2%
17,Cn1c(=O)[nH]c(=O)c2c1nc(N1CCCCC1)n2CC=NNc1ccc(C(=O)O)cc1,10.4%
18,CCOc1ccccc1C=NNC(=O)c1nnn(-c2nonc2N)c1CN1CCCCCC1,2.59%
19,CC(C)NC(=O)N(C)CC1Oc2ccc(NC(=O)Nc3ccc(C(F)(F)F)cc3)cc2CC(=O)N(C(C)CO)CC1C (centres undefined),-1.09%
20,Cc1cc(SCC(=O)NN=Cc2ccc(O)c(O)c2)nc2ccccc12,-2.24%
21,O=C(/C=C/c1ccc([N+](=O)[O-])o1)NNC(=O)c1ccc(F)cc1,98.7% (active)
22,CCCCCCCCn1c2c(c(=N)c3c1CCC3)CCCC2,100% (active)
23,NC(=O)N1CCCC1C(=O)Nc1ccc(Cl)c(Cl)c1 (centres undefined),3.8%
24,COc1ccc(CNC(=O)CCN2C(=O)c3ccccc3C2=O)cc1,0.235%
25,Oc1ccc(CC2CNC(=S)N2CCc2cc(C(F)(F)F)cc(C(F)(F)F)c2)cc1 (centres undefined),10.9% and 22.1%
26,COc1cc(C=NNC(=O)CC#N)ccc1Oc1nc(Cl)ncc1F,-1.11%
27,O=C(CSc1nc2ccccc2c(=O)n1-c1ccccc1F)N1CCOCC1,-0.774%
